Measurements taken from PubChem BioAssay AID504333 (National Center for Advancing Translational Sciences (NCATS), 2011).
Hit rate of the full screen: of about 360,000 compounds, about 16,000 (4.4%) were called active. Another 9% or so got no clear call; they are omitted. The entries come from a sample that favours actives as a whole. A number with no mark means an inactive call. The call rests on the fitted dose curve; in most records, active means well fitted inhibition curve with a large enough effect; inconclusive means small, poorly fitted or top-dose-only effect; inactive means no such curve, though single readings can be large or run the other way.

Biological target: Bromodomain adjacent to zinc finger domain protein 2B (Homo sapiens) (UniProt Q9UIF8)
Sequence (Q9UIF8 whole entry, looked up, the tested form may be a part): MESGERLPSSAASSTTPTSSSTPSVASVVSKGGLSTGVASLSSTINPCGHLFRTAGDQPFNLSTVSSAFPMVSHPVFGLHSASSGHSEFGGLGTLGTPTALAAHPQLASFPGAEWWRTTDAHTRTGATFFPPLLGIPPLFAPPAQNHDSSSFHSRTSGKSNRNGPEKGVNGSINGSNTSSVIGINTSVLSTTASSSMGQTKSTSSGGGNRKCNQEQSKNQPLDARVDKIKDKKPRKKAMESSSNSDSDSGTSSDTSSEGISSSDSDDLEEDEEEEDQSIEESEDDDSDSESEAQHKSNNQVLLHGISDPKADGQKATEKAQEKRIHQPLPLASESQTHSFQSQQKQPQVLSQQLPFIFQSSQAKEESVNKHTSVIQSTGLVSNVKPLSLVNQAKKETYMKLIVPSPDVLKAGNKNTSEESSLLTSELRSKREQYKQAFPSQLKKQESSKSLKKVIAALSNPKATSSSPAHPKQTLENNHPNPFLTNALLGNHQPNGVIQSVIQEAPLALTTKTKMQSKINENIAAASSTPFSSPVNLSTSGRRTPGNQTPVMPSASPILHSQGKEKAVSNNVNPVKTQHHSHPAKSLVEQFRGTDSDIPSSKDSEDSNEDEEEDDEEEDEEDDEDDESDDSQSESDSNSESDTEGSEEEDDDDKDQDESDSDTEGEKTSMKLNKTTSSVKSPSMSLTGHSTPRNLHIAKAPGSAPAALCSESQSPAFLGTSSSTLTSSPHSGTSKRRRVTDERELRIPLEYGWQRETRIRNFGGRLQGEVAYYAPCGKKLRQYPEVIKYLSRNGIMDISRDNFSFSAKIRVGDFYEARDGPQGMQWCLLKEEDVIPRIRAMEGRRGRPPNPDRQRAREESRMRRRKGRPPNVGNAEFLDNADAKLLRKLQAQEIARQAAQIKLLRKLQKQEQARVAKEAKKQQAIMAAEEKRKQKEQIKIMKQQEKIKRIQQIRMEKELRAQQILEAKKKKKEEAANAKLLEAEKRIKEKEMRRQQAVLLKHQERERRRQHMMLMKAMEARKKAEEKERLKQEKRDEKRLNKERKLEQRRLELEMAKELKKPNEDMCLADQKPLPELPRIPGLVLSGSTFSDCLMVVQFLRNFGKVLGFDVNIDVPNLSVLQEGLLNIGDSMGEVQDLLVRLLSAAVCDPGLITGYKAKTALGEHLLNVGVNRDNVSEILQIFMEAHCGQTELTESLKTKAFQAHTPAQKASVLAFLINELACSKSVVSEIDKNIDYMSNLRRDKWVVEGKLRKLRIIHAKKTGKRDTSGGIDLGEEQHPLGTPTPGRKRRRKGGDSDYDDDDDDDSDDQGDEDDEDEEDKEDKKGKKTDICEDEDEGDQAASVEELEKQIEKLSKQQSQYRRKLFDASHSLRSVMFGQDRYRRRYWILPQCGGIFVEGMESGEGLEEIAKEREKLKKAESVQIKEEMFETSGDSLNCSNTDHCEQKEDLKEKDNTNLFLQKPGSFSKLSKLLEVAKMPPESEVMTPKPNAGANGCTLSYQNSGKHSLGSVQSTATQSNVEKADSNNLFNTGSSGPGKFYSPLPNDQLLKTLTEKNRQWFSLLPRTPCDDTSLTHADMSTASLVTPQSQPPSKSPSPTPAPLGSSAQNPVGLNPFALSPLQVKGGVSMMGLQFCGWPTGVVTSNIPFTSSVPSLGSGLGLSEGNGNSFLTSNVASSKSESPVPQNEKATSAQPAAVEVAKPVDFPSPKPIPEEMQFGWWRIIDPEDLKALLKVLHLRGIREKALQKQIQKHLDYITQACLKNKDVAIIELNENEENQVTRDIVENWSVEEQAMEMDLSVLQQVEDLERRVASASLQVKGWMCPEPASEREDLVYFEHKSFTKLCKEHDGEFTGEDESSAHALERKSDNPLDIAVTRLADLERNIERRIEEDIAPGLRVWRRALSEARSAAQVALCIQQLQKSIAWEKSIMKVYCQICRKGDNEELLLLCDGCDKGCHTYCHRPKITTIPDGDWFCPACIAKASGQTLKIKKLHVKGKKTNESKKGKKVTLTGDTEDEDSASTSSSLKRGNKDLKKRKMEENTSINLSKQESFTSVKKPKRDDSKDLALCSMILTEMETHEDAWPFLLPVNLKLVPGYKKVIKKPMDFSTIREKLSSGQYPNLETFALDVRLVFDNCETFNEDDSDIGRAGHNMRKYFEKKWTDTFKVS
Assay: qHTS Assay for Inhibitors of BAZ2B; further: nearly all actives have a fitted effect of over 60% in size
Conditions: AlphaScreen BAZ2B-H3K14Ac peptide displacement; series mostly up to 114 µM; activity change, negative = inhibition: at the top concentration
Excerpt: BAZ2B (bromodomain adjacent to zinc finger domain, 2B) belongs to a family of ubiquitously expressed bromodomain containing proteins, which biological function has not yet been elucidated. […] The interaction of BAZ2B with ISWI mediated by the BAZ1 motif has recently been described. […] The protocol is based on the AlphaScreen (PerkinElmer) displacement assay developed by NCGC [5], but uses the peptide ligand Biot-H3K14Ac, a high affinity binding partner for BAZ2B, in an AlphaScreen format. Although AlphaScreen has significant advantages with its utility in a variety of epigenetic target assays, the primary screening data provided in this deposition should be used with caution due to the prevalence of screening artifacts. The top compound concentration tested was 110uM in this assay, which increases number of actives and potential artifacts. An AlphaScreen counterscreen is highly recommended to be run against any putative actives to eliminate non-specific artifacts. Alternatively, one can use other AlphaScreen assays in PubChem to filter out promiscuous hits. Eberharter, A. et al. ACF1 improves the effectiveness of nucleosome mobilization by ISWI through PHD-histone contacts. The EMBO journal 23, 4029-4039. 2004. PMID: 15457208 [2] Jones, M.H. et al. A novel family of bromodomain genes. Genomics 63, 40-45. 2000. PMID: 10662543 [3] Yasgar, et al. Compound Management for Quantitative High-Throughput Screening. JALA. 2008 Apr;13(2):79-89. PMID: 18496600 [4] Inglese, et al. Quantitative high-throughput screening: a titration-based approach that efficiently identifies biological activities in large chemical libraries. Proc Natl Acad Sci. 1;103(31):11473-8. 2006. PMID: 16864780 [5] Quinn et al. A chemiluminescence-based method for identification of histone lysine methyltransferase inhibitors. Mol Biosyst 6(5): 782-8. 2010. PMID: 20567762 [6] Baell,Holloway. New substructure filters for removal of pan assay interference compounds (PAINS) from screening libraries and for their exclusion in bioassays. J Med Chem. 53(7):2719-40. 2010. PMID: 20131845 NIH Molecular Libraries Probe Production Network [MLPCN] NIH Chemical Genomics Center [NCGC] Structural Genomics Consortium (SGC) NIH Grant: 5U54 MH084681-02
To each well of a 1,536w plate, 2ul of BAZ2B protein (final 50nM) and 1ul biotinylated histone peptide acetylated at Lys14 [b-H3(5-23)K14Ac] (final 50nM) were added in 1x PBS buffer, pH 7.4, containing 0.01% Tween-20, using a nanoliter dispenser. Formation of a protein-peptide complex proceeded at room temperature for 30 min. A Kalypsys pin-tool was employed to transfer 23 nL of library compound solution in DMSO to each well. Following a 30 min incubation of the protein-peptide complex with compounds at room temperature, a mixture of 40 ug/mL each streptavidin-coated donor and nickel chelate acceptor AlphaScreen beads (final 10 ug/mL) were added in a 1ul dispense for a final volume of 4ul. A brief centrifugation followed (1000rpm, 1 min) and were then incubated protected from the light for 20 min at room temperature. Plates were read on an EnVision multilabel plate reader using the 1,536 plate HTS AlphaScreen aperture (excitation time 80 ms, measurement time 240 ms).
On the % scale 0 is the no-effect control and ±100 the full control effect; potency means the concentration at half of the fitted maximal effect.

Compound | activity change, negative = inhibition | Potency
Cc1ccc(C2CN(C)CC2C(=O)c2ccc(F)cc2)cc1 (stereo not given) | -13% | –
COc1ccc(N=Cc2c(O)n(C)c(=O)[nH]c2=O)cc1 | 0.618% | –
Cc1ccccc1NC(=O)COC(=O)c1cc(C)n(C2CC2)c1C | -3.66% | –
COC(=O)C1=C(c2ccc(F)cc2OCc2ccccc2)C[C@@H]2CC[C@H]1N2C(=O)NCc1ccc2[nH]ccc2c1 | -12.4% | –
Cc1cc(=O)oc2c(C)c(OCC(=O)N3CCN(Cc4ccc5c(c4)OCO5)CC3)ccc12 | -18.4% [at 57.1 µM] | –
O=C1N=c2ccccc2=C/C1=C\c1c(O)[nH]c(=S)[nH]c1=O | 5.91% | –
COCCNC(=O)CN1C2CCC1CC(O)(c1cccnc1)C2 (stereo not given) | -1.47% | –
O=C(O)c1ccccc1NC(=O)C1C2CCC(O2)C1C(=O)O (stereo not given) | 0.502% | –
Cc1cccc(NC(=O)N2CC3CC(C2)c2cccc(=O)n2C3)c1 (stereo not given) | -1.2% | –
COc1cccc(N2C(=O)NC(=O)/C(=C\c3ccc([N+](=O)[O-])s3)C2=O)c1 | – | 31.6 µM (active)
COc1ccccc1NC(=O)N1C[C@@H]2C[C@@H](C1)c1cccc(=O)n1C2 | 8.13% | –
O=C(O)COc1ccccc1/C=C1\C(=O)NC(=O)N(CCC2=CCCCC2)C1=O | -19.3% | –
O=c1[nH]c(CN2CC=C(c3ccccc3)CC2)nc2scc(-c3cccs3)c12 | -8.66% | –
COc1ccc(CNCCc2ccc3c(c2)OCO3)c(OC)c1OC | – | 50.1 µM (active)
C=CCn1c(O)c(/C=N/N2CCOCC2)c(=O)[nH]c1=S | -10.9% | –
O=C(NC(=S)N1C[C@H]2C[C@H](C1)c1cccc(=O)n1C2)c1ccc(F)cc1 | -11.4% | –
COC(=O)C1=C(c2cccc(OCc3ccccc3)c2)C[C@@H]2CC[C@H]1N2C(=O)NCc1ccc(Br)cc1 | 2.73% | –
Cc1cccc(Cn2cccc(C(=O)Nc3ccc4c(c3)OCCO4)c2=O)c1 | -2.38% | –
COc1ccc(-c2nn(CCC#N)cc2C(=O)Nc2ccc(C(C)=O)cc2)cc1 | 0.868% | –
C/C(CCc1c[nH]c2ccccc12)=N\O | -0.449% | –
CCN(CC)C(=O)Oc1ccc(NC(=O)N2CCOCC2)cc1 | 14.1% | –
CC1=CC(=Cc2sc3ccccc3[n+]2C)C=C(C)O1 | -25.3% | –
CCOc1cc(N2CCOCC2)c(OCC)cc1NC(=O)C1=NN(c2cccc(C)c2)C(=O)CC1 | – | 8.91 µM (active)
CN1CCC(OC(=O)c2cccc(F)c2)CC1 | -1.04% | –
Cc1cccc(-n2c(O)c(C=NC34CN5CN(CN(C5)C3)C4)c(=O)[nH]c2=O)c1 | -4.42% | –

Compound | activity change, negative = inhibition | Potency
COc1ccc(N2C(=O)/C(=C/c3ccco3)C(=O)NC2=S)cc1 | – | 3.55 µM (active)
CN(C)CCN(CC1CCCN(Cc2ccccc2F)C1)C(=O)Cc1ccc(F)c(F)c1 (stereo not given) | 0.813% | –
CCCCn1c(O)c(C(CC)=NCc2ccco2)c(=O)[nH]c1=O | -3.38% | –
CCCCCn1c(=O)c(C(=O)NCc2ccccc2)c(O)c2ccccc21 | 55.7% | –
Fc1ccc(N2CCN(Cc3ccc4c(c3)OCO4)CC2)cc1 | – | 56.2 µM (active)
Cc1c(C(=O)O)cccc1-n1c(C)cc(/C=C2\C(=O)NC(=O)N(c3ccc4c(c3)OCO4)C2=O)c1C | – | 56.2 µM (active)
C[C@]12CC[C@H](O)C[C@H]1CC[C@@H]1C2CC[C@]2(C)[C@@H](C3=CC(=O)OC3)[C@@H](O)C[C@]12O (stereo not given in full) | 4.14% | –
COC(=O)C1=C(c2ccc3ccccc3c2)C[C@@H]2CC[C@H]1N2C(=O)NCCO | -6.21% | –
O=C(OCC1O[C@@H](OC(=O)c2cc(O)c(O)c(O)c2)[C@@H](OC(=O)c2cc(O)c(O)c(O)c2)[C@@H](OC(=O)c2cc(O)c(O)c(O)c2)[C@@H]1OC(=O)c1cc(O)c(O)c(O)c1)c1cc(O)c(O)c(O)c1 (stereo not given in full) | – | 0.708 µM (active)
CNC(=O)O/N=C(\N)Cc1csc2ccccc12 | -3.28% | –
Cc1cc(C=C2C(=O)NC(=O)NC2=O)c(C)n1-c1ccncc1 | -23.5% | –
c1ccc(CCNC2CCCCCC2)cc1 | – | 70.8 µM (active)
CC[N+](C)(CC)CCC[n+]1c(-c2ccccc2)c2cc(N)ccc2c2ccc(N)cc21 | – | 44.7 µM (active)
O=C(COc1ccc2ccccc2c1)N1CCN(Cc2ccncc2)CC1 | 53.5% | –
CCOP(=S)(OCC)C(O)CCCCCn1c(=O)c(F)cn(C2CCCO2)c1=O (stereo not given) | 2.17% | –
C=CCN1C(=O)C2(C(C(=O)OCC)=C(N)Oc3c2c(=O)oc2ccccc32)c2ccccc21 (stereo not given) | 1.37% | –
COC(=O)C1=C(c2ccc(Cl)c(C(F)(F)F)c2)C[C@@H]2CC[C@H]1N2C(=O)NC1CC1 | 12.5% | –
O=c1[nH]c(=O)n(Cc2ccccc2)c(O)c1/C=N/Nc1c(F)c(F)c(F)c(F)c1F | -2.27% | –
CC(C)c1c(CN(C)C(C)Cc2ccccc2)n(C)n(-c2ccccc2)c1=O (stereo not given) | 8.31% | –
CN1C2C=C(N(C(=O)c3ccc(Cl)cc3)c3ccccc3)CC1CC2 (stereo not given) | -15.3% | –
O=C(Cc1ccc(Cl)cc1)NCCN1CCN(C(=O)Cc2ccc(Cl)cc2)CC1 | 0.0403% | –
O=C(Cn1c(=O)n(CC2CS2)c2ccccc21)N1CCCCC1 (stereo not given) | 8.82% | –
O=C1NC(=O)N(CCc2ccc(F)cc2)C(=O)/C1=C/C=C/c1ccccc1 | 7.59% | –
O=C(O)CCn1cc(C=C2C(=O)NC(=S)NC2=O)c(-c2cccc(Br)c2)n1 | – | 79.4 µM (active)
CN(C)CC1CCCCC1=O (stereo not given) | -2.32% | –
